# Compound activity: PubChem BioAssay, National Center for Advancing Translational Sciences (NCATS)
# Tb PFK block: qHTS Assay to Find Inhibitors of T. brucei phosphofructokinase | ATP-dependent 6-phosphofructokinase (Trypanosoma brucei brucei), O15648 | T. brucei PFK, ADP-Glo luminescence | Potency, µM (series often up to 57.5 µM), without a hit: at the top dose activity, negative = inhibition, usual class: inhibitors | 0.17% of 330,000 active | AID 485367, 2010;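 further: potency means the concentration at half of the fitted maximal effect; 0% = uninhibited 1x PFK enzyme wells and -100% = no-enzyme wells; nearly all actives have a fitted effect of over 60% in size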
#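 1.25 nM PFK with 0.5 mM F6P and 0.1 mM ATP in 0.1 M TEA pH 8.0, 5 mM MgCl2, incubated 45 min at room temperature; ADP measured by ADP-Glo luminescence; compounds titrated up to 57 uM.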
# PI5P4Ka inh: qHTS for Inhibitors of phosphatidylinositol 5-phosphate 4-kinase (PI5P4K); Phosphatidylinositol 5-phosphate 4-kinase type-2 alpha (Homo sapiens), P48426; PI5P4Kalpha enzyme, ADP-Glo luminescence, 60 min; active compounds read low; max response, %; 1.2% of 330,000 active; active means max response of -50% or lower; inconclusive means between -30% and -50%; inactive means -30% or higher; further: value at the top dose of about 77 µM
#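 Luminescence from ADP-Glo served as readout of PI5P4Kalpha activity in a qHTS format. Reaction: enzyme, substrate, compound, ATP at 5 microM final, 60 min at RT.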
# Pin1 inhibitor: qHTS Assay to Find Inhibitors of Pin1; Peptidyl-prolyl cis-trans isomerase NIMA-interacting 1 (Homo sapiens), Q13526; Pin1 FP peptide displacement, HiFluor488, 10 min; Potency, µM (top dose mostly 115 µM), inactives show at the highest dose activity, negative = inhibition, most hits filed as inhibitors; 0.009% of 390,000 active; AID 504891, 2011; active means well fitted inhibition curve with a large enough effect in the polarisation, with a control signal flat, not every such curve was filed as active; inconclusive means small, poorly fitted or top-dose-only effect, or effect the other way, or a change in a side signal; inactive means no such curve, though single readings can be large or run the other way; the % refers to the polarisation; further: potency means the concentration at half of the fitted maximal effect
# Target sequence (Q13526 whole entry, looked up): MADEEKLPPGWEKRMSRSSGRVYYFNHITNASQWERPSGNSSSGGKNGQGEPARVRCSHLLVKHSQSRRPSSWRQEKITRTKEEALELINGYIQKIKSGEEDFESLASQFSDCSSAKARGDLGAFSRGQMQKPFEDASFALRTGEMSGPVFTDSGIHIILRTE
# Tb PGK inh: qHTS Assay to Find Inhibitors of Phosphoglycerate Kinase | PGK/GAPDH coupled, Kinase-Glo luminescence, 60 min | Potency, µM (highest dose often 57.5 µM), without a hit: top-dose activity change, negative = inhibition, actives largely listed as inhibitors | 0.043% of 380,000 active; further: potency means the concentration at half of the fitted maximal effect; nearly all actives have a fitted effect of over 60% in size
# Target sequence (P07378 whole entry, looked up): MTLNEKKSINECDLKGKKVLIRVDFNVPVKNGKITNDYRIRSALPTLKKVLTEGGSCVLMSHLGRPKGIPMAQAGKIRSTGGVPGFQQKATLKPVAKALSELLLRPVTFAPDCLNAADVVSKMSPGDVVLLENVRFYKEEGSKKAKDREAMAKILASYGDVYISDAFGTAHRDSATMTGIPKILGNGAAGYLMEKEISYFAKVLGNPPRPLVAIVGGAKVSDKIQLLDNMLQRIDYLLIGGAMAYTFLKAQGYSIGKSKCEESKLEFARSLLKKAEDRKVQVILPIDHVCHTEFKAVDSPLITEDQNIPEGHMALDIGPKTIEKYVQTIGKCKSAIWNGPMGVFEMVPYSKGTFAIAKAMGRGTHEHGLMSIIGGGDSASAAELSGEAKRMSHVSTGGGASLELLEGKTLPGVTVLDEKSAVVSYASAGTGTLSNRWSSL
#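 Luminescent ATP detection (Kinase-Glo Plus) follows a 60-minute room-temperature incubation, with wells lacking PGK as controls. Buffer: 100 mM TEA (pH 7.6), 5 mM MgCl2, 0.01% Tween-20. Coupling enzyme GAPDH (100 nM final) supplies unstable 1,3-BPG in-well.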
# PI4K2A inh: qHTS for small molecular inhibitors of PI4K2A; activity change, negative = inhibition, % at 76.9 µM; purified PI4K2A, ADP-Glo luminescence, 1 h; active compounds read low; 0.13% of 420,000 active; Phosphatidylinositol 4-kinase type 2-alpha (Homo sapiens), Q9BTU6; in the data active means activity change below about -50%; inconclusive means mostly about -30% to -49%;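 further: -100% = wells without enzyme as full effect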
#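 ADP-Glo luminescence measured ADP generated by PI4K2A enzyme (4 ug/mL before mixing) with 1.2 mM PI substrate (pre-mix) and 300 microM ATP (pre-mix). Tris pH7.5 buffer with MgCl2, Triton X-100; 1 h reaction at ambient temperature.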
# * marks the source's active call; other numbers are inactive results; i = inactive; ? = inconclusive; / = not tested or not shown. The full list was thinned out, with hits kept by preference. Unless noted, the call rests on the fitted dose curve; in most records, active means well fitted curve in the direction sought with a large enough effect; inconclusive means small, poorly fitted or top-dose-only effect, or another doubt; inactive means no such curve, though single readings can be large; an effect the other way counts as inactive or inconclusive. Unless noted, on the % scale 0 is the no-effect control and ±100 the full control effect.
SMILES,Tb PFK block,PI5P4Ka inh,Pin1 inhibitor,Tb PGK inh,PI4K2A inh
CCN(CC)CCCNC(=S)N(Cc1cccnc1)Cc1cc2cccc(C)c2[nH]c1=O,0%,0,2%,-2%,1
CNc1nc(N/N=C/c2cc([N+](=O)[O-])ccc2F)nc(Nc2ccccc2)n1,/,-20,-1%,i,-7
COC(=O)c1ccc(-c2ccc(/C=N/NC(=O)Cc3nnc(N)s3)o2)cc1,1%,-56*,?,7%,-9
CCCCC(=O)Nc1cccc(NC(=O)c2cccc([N+](=O)[O-])c2)c1,-8%,0,-1%,/,2
CCCCN(C(=O)CN1CC(C)OC(C)C1)c1c(N)n(CC(C)C)c(=O)[nH]c1=O (stereo unspecified),-9%,10,-3%,-7%,-1
C/C=C/C=C\C(=O)Nc1cccc(C2=NOC3(C2)C[C@@H](C(N)=O)N(C(=O)c2cc([N+](=O)[O-])cc([N+](=O)[O-])c2C)C3)c1 (stereo partly specified),-4%,-71*,?,-3%,-8
Cc1cccc(NC(=O)c2ccccc2[N+](=O)[O-])n1,4%,-3,4%,6%,3
Cc1cccc(C)c1NC(=O)CN1C(=O)S/C(=C\c2cccn2-c2cccc(C(=O)O)c2)C1=O,-1%,-69*,/,-9%,-4
CCCSC1=N/C(=C\C=C\c2ccco2)C(=O)S1,?,-67*,-15%,?,-11
O=C(N/N=C/c1cccnc1)c1cc2c(ccc3ccccc32)o1,0%,-8,27%,-12%,11
O=C1NN(c2ccccc2)C(=O)/C1=C/c1coc2ccccc2c1=O,10%,-64*,?,-5%,-15
O=C1c2ccccc2C(=O)c2[nH]c(=O)[nH]c21,-6%,-69*,3%,i,-22
Cc1c(C#N)c(O)[nH]c(=O)c1N=Nc1ccc(Cl)c(C(=O)O)c1,5%,-7,35%,-11%,-1
O=C1NC(=Nc2ccc3ccccc3c2)S/C1=C/c1ccco1,25%,-55*,66%,-5%,-16
COc1cc(/C=C2/C(C)=C(C#N)c3nc(N)c(C#N)c(C)c32)ccc1OCC(=O)O,-7%,-15,-10%,0%,-5
CCOc1cc(CNc2ccc(N3CCCC3)cc2)cc(Cl)c1OC,1%,-12,-3%,1%,-9
CSc1ccc(-c2sc(Nc3ccccc3)n[n+]2-c2ccccc2)cc1,0%,-53*,17%,4%,-4
N#C/C(=C\c1c[nH]c2ccccc12)C(N)=O,1%,?,1%,4%,17
O=C(Nc1cc(C(=O)N2CCN(c3ccccc3)CC2)ccc1Cl)c1cccs1,3%,-1,-11%,1%,1
CC(C)Nc1nc2cccnc2s1,2%,-4,-1%,-2%,6
Cc1nc(NC(=O)/C=C/c2ccccc2)sc1C(=O)Nc1ccccc1,0%,-7,7%,-7%,3
C#CCOCCOCCOCCNc1nc(N2CCN(C(=O)CCCCCCCCCCNC(=O)[C@@H](CCC(=O)O)n3cc(CCCCCN)nn3)CC2)nc(N2CCN(C(=O)CCCCCCCCCCNC(=O)[C@H](CCCCN)n3cc(C[C@@H](C)CC)nn3)CC2)n1,0%,-53*,31%,-4%,-1
Cc1cc(C)n2nc(CC(=O)NNC(=O)c3ccc(N(C)C)cc3)nc2n1,-19%,2,-7%,-1%,-1
O=C(O)C1Nc2c(Cl)cc(Cl)cc2C2C=CCC12 (stereo unspecified),?,-99*,?,25µM*,-12
Cc1nnc(SCc2nc3sc(C(=O)O)c(C)c3c(=O)[nH]2)s1,0%,-62*,8%,-7%,-3
SMILES,Tb PFK block,PI5P4Ka inh,Pin1 inhibitor,Tb PGK inh,PI4K2A inh
Cc1ccc(C(=O)N2CCCC2)cc1S(=O)(=O)Nc1ccccc1,-4%,-9,-6%,-11%,3
CCn1c(C(=O)NCc2ccc(F)cc2)cc2oc3ccccc3c21,/,/,1%,4%,-4
Cc1[nH]c(=O)[nH]c(=O)c1/C=N/NC(=O)[C@@H](N)CC(C)C,-1%,-27,4%,-12%,-60*
CC(C)Oc1ccc(C2NC(=O)c3ccccc3O2)cc1 (stereo unspecified),-3%,6,2%,-9%,4
N[C@@H](Cc1ccc(O)cc1)c1nnc([C@H](CCC(=O)O)NC(=O)C2CCNCC2)o1,-8%,0,2%,4%,-2
CCc1ccc2c(c1)NC(=O)C2(C)Cc1ccc(F)cc1 (stereo unspecified),/,-21,/,/,0
c1coc(-c2nnc(-c3ccco3)nn2)c1,-25%,-79*,?,?,?
Cc1c(NC(=S)N/N=C/c2ccc(O)cc2)c(=O)n(-c2ccccc2)n1C,1%,/,?,/,7
O=C(Nc1ccc(Cl)cc1)C1CCCN1C(=O)NCc1ccccc1 (stereo unspecified),3%,5,-9%,-5%,3
CCCn1c(CCC(=O)Nc2ccccc2Cc2ccccc2)nc2cc(S(=O)(=O)N3CCOCC3)ccc21,2%,-7,17%,2%,-4
COc1ccc(/C=C2\C(=O)ON=C2c2ccccc2)cc1OC,-2%,-62*,3%,-8%,-2
COc1ccc2[nH]c3c(c2c1)CCn1c-3nc2ccccc2c1=O,-4%,1,-1%,-9%,-3
Cc1ccc(C2C(C#N)=C(N)SC(N)=C2C#N)cc1,-2%,-85*,?,20%,-3
CCOC(=O)C(CC)Sc1nc2c(c(=O)[nH]c(=O)n2C)n1C/C=C(/C)Cl (stereo unspecified),-6%,-53*,1%,-6%,-5
N#Cc1c(=O)c2nc(NCCCO)ncc2n2c(=O)c3ccccc3[nH]c12,-1%,-65*,0%,-7%,-7
O=C(O)CSc1cc(C(=O)c2ccccc2O)cn2c(=O)c3c(-c4ccccc4)csc3nc12,-1%,-53*,?,?,-4
Nc1c(-c2ccc3c(c2)OCCO3)oc2ccccc2c1=O,1%,4,-4%,i,3
Oc1cccc(/C=N/NC(=S)Nc2cccnc2)c1O,-7%,-66*,?,-16%,3
